Data on ten compounds can be found in ChEMBL document CHEMBL3988442, “University of Dundee, Small-Polar-MMV Screening Library” (2021).

Common to all, as to parameters: scale not given: direction of the effect not stated beside the values
Assay [1] deals with Protein translocase subunit SecA (Escherichia coli (strain K12)) (UniProt P10408). Put plainly: Assay to Identify E. coli SecA ATPase Inhibitors. Conditions: 30 µM. The format is functional.
For assay [2], the target named is T1, Ubiquitin-activating enzyme e1, putative (Leishmania donovani (strain BPK282A1)) (UniProt E9BSI1).
T1 sequence (whole entry): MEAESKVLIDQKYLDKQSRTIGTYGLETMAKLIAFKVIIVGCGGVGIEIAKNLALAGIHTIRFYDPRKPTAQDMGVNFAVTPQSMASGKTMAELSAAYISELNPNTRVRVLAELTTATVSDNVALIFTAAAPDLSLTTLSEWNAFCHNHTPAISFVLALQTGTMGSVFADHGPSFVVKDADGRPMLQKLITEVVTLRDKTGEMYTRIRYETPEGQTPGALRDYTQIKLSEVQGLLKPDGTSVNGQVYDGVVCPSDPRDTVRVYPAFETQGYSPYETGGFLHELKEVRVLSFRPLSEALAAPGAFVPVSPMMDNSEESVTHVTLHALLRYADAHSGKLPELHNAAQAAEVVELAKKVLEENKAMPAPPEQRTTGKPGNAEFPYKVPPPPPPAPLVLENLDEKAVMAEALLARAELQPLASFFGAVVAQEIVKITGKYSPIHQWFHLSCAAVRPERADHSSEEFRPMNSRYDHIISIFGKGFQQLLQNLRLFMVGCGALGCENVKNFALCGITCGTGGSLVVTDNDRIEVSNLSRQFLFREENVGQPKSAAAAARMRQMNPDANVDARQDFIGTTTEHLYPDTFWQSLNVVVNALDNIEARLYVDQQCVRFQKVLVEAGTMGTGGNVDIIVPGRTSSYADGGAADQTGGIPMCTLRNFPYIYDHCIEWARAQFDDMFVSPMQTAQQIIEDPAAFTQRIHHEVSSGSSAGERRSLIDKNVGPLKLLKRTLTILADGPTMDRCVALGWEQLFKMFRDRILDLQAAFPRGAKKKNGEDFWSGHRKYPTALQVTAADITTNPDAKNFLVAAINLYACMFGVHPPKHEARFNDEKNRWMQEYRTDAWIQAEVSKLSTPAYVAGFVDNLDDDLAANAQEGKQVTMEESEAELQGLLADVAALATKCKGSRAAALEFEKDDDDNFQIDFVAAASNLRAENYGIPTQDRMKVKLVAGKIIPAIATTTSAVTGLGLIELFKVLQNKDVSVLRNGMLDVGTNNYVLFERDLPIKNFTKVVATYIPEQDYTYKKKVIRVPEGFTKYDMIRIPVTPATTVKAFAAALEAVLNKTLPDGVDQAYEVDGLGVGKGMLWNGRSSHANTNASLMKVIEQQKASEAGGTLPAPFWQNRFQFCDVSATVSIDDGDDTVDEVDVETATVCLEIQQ
Put plainly: Leishmania donovani Ubiquitin Activating Enzyme (LdE1). The class given is functional. Conditions: 30 µM.

Assay [3] concerns the target AMP-activated protein kinase, AMPK (Homo sapiens) (UniProt P54646+O43741+P54619+Q9UGJ0+Q9Y478+Q13131+Q9UGI9). Put plainly: AMP-dependent Kinase enzyme assay. An in vitro enzyme assay that detects ADP turnover that is directly proportional to AMPK activity. This uses naive AMPK that is activated during the assay with MK-8722. The format is functional. Conditions: 30 µM.

Assay [4] concerns the target Sialic acid-binding Ig-like lectin 9 (Homo sapiens) (UniProt Q9Y336). As to the kind of experiment: Hs-Siglec9 ALPHAscreen SOP 20170721. Conditions: 10 µM.
The test system of the next assay is Trypanosoma cruzi. As to the kind of experiment: Trypanosoma cruzi phosphomannomutase and mannose-1-phosphate guanylyltransferase assay. The format is functional. Conditions: 10 µM.
The target of assay [5] is T2, Arginase-2, mitochondrial (Homo sapiens) (UniProt P78540).
T2 sequence (whole entry): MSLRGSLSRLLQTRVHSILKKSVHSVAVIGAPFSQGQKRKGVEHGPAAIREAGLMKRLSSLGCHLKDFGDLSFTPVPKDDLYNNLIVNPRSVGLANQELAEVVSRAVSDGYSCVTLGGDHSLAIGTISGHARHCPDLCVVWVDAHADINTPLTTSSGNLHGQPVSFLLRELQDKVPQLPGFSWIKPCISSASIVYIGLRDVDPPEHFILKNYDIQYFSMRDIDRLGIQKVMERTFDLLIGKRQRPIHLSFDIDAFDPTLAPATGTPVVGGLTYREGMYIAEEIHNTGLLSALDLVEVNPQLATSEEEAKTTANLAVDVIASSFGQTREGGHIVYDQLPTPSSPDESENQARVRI
Put plainly: in vitro enzyme assay to detect the production of urea directly proportional to the activity of Arginase II. Note: in the data most compounds retested in dose-response had high values. The format is functional. Conditions: 33.3 µM.

In assay [6] the target is T3, Proteasome subunit beta (Trypanosoma cruzi) (UniProt O96673).
T3 sequence (whole entry): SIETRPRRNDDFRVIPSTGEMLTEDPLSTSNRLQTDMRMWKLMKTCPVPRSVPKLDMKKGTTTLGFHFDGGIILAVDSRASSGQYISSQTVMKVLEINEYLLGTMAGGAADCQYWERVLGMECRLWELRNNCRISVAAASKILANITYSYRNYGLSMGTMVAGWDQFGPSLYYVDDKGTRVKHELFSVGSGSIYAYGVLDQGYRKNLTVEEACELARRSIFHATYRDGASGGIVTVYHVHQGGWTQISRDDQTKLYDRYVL
Put plainly: Trypanosoma cruzi proteasome chymotrypsin-like activity (TcProtChymo) assay. Note: in the data most compounds retested in dose-response had high values. The class given is functional. Conditions: 9.37 µM.

The species named for the next assay is Homo sapiens. Put plainly: To identify inhibition of the IFN signalling (Jak-Stat) pathway via expression of an eGFP reporter gene under the control of an IFN-stimulated response element (ISRE) containing MxA promoter. The format is functional. Conditions: 30 µM. A general note: In a reporter assay the amount or activity of a reporter protein is the signal.

Assay [7] addresses T4, Tyrosyl-tRNA synthetase, putative (Trypanosoma cruzi (strain CL Brener)) (UniProt Q4DSP6).
T4 sequence (whole entry): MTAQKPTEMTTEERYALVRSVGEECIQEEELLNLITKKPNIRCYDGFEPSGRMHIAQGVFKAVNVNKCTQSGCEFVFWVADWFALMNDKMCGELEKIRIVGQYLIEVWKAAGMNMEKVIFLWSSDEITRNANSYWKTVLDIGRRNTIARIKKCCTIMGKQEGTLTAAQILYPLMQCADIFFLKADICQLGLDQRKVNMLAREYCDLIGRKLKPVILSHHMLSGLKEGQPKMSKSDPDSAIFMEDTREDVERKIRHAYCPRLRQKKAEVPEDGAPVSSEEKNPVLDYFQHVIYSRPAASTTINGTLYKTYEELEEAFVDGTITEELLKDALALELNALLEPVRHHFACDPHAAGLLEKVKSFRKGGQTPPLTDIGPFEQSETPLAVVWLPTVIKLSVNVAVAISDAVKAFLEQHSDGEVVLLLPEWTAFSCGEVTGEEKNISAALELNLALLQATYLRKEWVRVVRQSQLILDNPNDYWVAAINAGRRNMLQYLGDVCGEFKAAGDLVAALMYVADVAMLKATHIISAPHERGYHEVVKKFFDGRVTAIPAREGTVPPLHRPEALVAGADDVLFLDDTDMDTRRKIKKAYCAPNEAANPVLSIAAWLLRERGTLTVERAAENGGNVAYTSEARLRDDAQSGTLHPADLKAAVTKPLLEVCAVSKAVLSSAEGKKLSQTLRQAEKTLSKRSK
As to the kind of experiment: Trypanosoma cruzi tyrosyl tRNA synthetase (TcYRS) _High Tyrosine SOP. Note: in the data most compounds retested in dose-response had high values. The format is functional. Conditions: 30 µM.

Assay [8] deals with T4, Tyrosyl-tRNA synthetase, putative (Trypanosoma cruzi (strain CL Brener)). Put plainly: Trypanosoma cruzi tyrosyl tRNA synthetase (TcYRS) SOP. The format is functional. Conditions: 30 µM.
The target of assay [9] is Chromo domain-containing protein 1 (Saccharomyces cerevisiae (strain ATCC 204508 / S288c) (Baker's yeast)) (UniProt P32657). Put plainly: ScCHD-1 Enzyme Inhibition Assay. Note: in the data most compounds retested in dose-response had high values. The class given is functional. Conditions: 30 µM.
Chromo domain-containing protein 1 (Saccharomyces cerevisiae (strain ATCC 204508 / S288c) (Baker's yeast)), sequence (P32657 whole entry, the tested form may be a part): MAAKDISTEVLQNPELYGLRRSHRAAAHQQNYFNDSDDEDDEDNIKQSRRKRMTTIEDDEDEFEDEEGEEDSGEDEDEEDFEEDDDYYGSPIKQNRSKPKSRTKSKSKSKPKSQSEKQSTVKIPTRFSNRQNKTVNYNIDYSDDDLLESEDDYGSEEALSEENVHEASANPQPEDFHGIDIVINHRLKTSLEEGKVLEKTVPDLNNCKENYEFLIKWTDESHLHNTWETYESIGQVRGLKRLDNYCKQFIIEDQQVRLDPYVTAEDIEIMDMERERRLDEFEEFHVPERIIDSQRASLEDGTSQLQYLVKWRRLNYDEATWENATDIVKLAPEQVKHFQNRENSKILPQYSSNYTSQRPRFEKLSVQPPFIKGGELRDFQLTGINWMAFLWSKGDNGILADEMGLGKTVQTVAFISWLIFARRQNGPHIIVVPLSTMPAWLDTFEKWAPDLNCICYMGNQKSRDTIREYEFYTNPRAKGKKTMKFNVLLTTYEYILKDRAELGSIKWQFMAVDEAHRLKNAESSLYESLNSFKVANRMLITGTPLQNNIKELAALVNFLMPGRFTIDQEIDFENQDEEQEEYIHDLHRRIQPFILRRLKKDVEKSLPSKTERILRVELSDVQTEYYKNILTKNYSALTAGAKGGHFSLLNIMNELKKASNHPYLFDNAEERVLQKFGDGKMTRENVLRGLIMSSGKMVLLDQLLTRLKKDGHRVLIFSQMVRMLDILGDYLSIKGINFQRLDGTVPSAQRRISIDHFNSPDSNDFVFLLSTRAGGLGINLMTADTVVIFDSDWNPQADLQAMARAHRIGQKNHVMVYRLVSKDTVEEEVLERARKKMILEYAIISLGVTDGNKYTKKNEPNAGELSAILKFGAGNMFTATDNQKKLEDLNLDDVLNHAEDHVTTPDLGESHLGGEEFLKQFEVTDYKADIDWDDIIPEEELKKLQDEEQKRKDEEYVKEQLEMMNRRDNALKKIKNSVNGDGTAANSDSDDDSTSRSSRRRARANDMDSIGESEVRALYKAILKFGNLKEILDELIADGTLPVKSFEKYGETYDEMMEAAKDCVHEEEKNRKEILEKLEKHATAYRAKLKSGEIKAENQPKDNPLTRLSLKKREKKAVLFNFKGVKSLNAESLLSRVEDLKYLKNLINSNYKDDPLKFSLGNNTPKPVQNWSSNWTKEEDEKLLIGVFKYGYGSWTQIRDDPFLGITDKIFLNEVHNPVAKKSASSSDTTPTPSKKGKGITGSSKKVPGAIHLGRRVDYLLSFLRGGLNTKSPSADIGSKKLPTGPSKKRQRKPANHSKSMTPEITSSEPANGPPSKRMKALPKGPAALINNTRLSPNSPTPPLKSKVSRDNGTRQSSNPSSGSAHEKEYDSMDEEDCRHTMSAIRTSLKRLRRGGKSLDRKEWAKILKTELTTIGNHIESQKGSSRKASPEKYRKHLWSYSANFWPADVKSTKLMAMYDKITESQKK

For some assays here: Measured potencies and affinities stand elsewhere.

Protein translocase subunit SecA (Escherichia coli (strain K12)), sequence (P10408 whole entry): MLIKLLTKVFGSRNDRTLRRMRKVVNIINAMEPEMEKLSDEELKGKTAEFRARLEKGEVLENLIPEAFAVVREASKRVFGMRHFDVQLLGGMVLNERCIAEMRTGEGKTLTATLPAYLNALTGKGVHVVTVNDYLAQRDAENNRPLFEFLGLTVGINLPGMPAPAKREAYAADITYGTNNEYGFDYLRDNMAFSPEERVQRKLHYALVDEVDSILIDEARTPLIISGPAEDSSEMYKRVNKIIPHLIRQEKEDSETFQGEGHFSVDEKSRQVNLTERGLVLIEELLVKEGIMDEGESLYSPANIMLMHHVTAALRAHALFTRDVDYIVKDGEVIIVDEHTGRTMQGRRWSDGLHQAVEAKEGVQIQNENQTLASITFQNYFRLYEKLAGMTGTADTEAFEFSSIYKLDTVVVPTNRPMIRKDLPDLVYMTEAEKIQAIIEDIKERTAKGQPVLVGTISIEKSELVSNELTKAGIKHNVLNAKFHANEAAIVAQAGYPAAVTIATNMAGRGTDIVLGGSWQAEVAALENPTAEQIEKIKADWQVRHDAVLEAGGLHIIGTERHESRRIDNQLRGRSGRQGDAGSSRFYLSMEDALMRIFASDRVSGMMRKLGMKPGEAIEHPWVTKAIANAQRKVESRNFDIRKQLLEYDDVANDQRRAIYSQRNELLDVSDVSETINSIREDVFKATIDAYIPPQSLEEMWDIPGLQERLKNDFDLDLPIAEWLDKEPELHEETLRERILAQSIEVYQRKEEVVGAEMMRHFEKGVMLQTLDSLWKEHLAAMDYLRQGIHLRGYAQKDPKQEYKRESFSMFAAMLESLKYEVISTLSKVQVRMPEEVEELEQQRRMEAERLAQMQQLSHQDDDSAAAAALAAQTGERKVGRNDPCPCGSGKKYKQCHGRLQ
Sialic acid-binding Ig-like lectin 9 (Homo sapiens), sequence (Q9Y336 whole entry): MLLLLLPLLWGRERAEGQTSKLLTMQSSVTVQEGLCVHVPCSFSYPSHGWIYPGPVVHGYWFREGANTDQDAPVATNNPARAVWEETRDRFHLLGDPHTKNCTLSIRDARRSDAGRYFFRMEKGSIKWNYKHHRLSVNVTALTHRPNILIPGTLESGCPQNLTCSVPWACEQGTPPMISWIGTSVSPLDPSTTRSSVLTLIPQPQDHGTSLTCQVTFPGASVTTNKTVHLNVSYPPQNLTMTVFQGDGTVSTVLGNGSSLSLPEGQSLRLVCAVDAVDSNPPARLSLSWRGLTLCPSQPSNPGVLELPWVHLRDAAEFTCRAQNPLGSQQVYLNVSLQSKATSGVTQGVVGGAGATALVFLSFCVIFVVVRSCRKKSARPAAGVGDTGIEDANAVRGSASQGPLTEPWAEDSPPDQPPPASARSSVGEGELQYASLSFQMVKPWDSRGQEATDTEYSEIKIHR

`CCn1cc(NC(=O)NCC(c2cccs2)N(C)C)cn1` (stereo not given): the Percent Effect in assay [1] is 0.424%; in assay [2], 18.4%; in assay [3] it was -2.49%; in assay [4], 5.82%; in the assay with Trypanosoma cruzi it was -3.76%; in [5], -3.83%. In addition, the Percent Effect in [6] is 7.69%; in the assay filed under Homo sapiens, 2.58%; in assay [7], 5.39%; in [8], 19.5%; in assay [9], -7.09%.

Turning to `CNc1cncc(C2CCCN2Cc2ccccc2OCC(=O)O)n1` (stereo not given), the Percent Effect in assay [1] is -4.52%; in assay [2], -52.7%; in assay [3] it was 7.74%; in [4], 0.809%; in the assay on Trypanosoma cruzi, -3.75%; in assay [5] it was -2.55%. For the same compound, the Percent Effect is 9.52% in [6]; 5.72% in the assay filed under Homo sapiens; 1.07% in assay [7]; 3.9% in assay [8]; 0.143% in assay [9].

In the case of `CNC(=O)CN1CCC(NC(=O)N(C)Cc2cc(C)on2)CC1`, the Percent Effect was -1.81% in assay [1]; 13% in assay [2]; -1.11% in [3]; 13.1% in assay [4]; 9.7% with Trypanosoma cruzi; 0.632% in assay [5]. The Percent Effect is 9.78% in [6]; -1.08% in the assay filed under Homo sapiens; 8.57% in assay [7]; 18.8% in assay [8]; -7.35% in [9].

Take `CCOCC(=O)N1C[C@@H]2COC[C@H](c3nc(C)no3)[C@@H]2C1`: the Percent Effect in assay [1] is -1.23%; in assay [2] it was -5.41%; in assay [3], 5.84%; in assay [4], -1.1%; in the assay with Trypanosoma cruzi, 0.586%; in assay [5], 2.5%. In addition, the Percent Effect in assay [6] was 9.21%; in the assay filed under Homo sapiens, 1.97%; in assay [7], -15.8%; in [8], -1.22%; in assay [9] it was -2.33%.

`COCCOc1ccc(NC(=O)C2CCCN(C(N)=O)C2)cn1` (stereo not given): the Percent Effect in [1] was -4.58%; in assay [2] it was 7.59%; in [3] it was 0.0742%; in assay [4] it was 4.56%; in the assay on Trypanosoma cruzi it was -6.33%; in [5] it was 1.52%. Moreover, the Percent Effect is 5.82% in assay [6]; 22.6% in the assay listed under Homo sapiens; -0.493% in [7]; -1.27% in assay [8]; -5.42% in assay [9].

For the compound `COCC1c2nnn(CC3CC3)c2CCN1C(=O)c1cccc(F)c1` (stereo not given), the Percent Effect in [1] is -5.76%; in assay [2], 0%; in [3], -4.62%; in [4], 0.968%; in the assay with Trypanosoma cruzi it was -4.59%; in [5], -0.248%. Moreover, the Percent Effect came out at 3% in assay [6]; 10% in the assay listed under Homo sapiens; 5.38% in assay [7]; 6.17% in assay [8]; 1.63% in [9].

`Cc1nn(CC(=O)N2CCCC2Cn2cccn2)c(C)c1Cl` (stereo not given): the Percent Effect is -7.11% in assay [1]; 21.6% in [2]; 0.532% in assay [3]; 8.29% in assay [4]; 5.86% with Trypanosoma cruzi; 36.2% in assay [5]. In addition, the Percent Effect in [6] was 22.9%; in the assay filed under Homo sapiens, 21.4%; in assay [7] it was 9.9%; in assay [8] it was 20.7%; in assay [9], -6.56%.

Regarding `CC(C)c1nccn1C1CCCN(C(=O)c2ccnc(N(C)C)c2)C1` (stereo not given), the Percent Effect in [1] is -2.97%; in assay [2], -7.79%; in [3] it was -1.67%; in assay [4], -1.25%; in the assay with Trypanosoma cruzi, 0.0979%; in assay [5] it was 1.47%. Besides, the Percent Effect is 10.6% in [6]; 18.4% in the assay listed under Homo sapiens; 1.91% in assay [7]; -11.8% in assay [8]; -18.1% in assay [9].

`CSCc1cccc(S(=O)(=O)N2CCC(C)CC2)c1`: the Percent Effect in assay [1] is -5.58%; in assay [2] it was -4%; in assay [3] it was 7.56%; in assay [4], 1.46%; in the assay on Trypanosoma cruzi, -5.5%; in assay [5] it was -5.11%. Besides, the Percent Effect was 7.39% in [6]; 27.8% in the assay filed under Homo sapiens; -11.6% in [7]; -10.3% in [8]; -6.13% in [9].

In the case of `O=C(Cn1nc(-c2ccc(F)cc2)oc1=O)NCc1ccc(F)cc1`, the Percent Effect is 0.533% in [1]; 10.5% in assay [2]; -7.15% in assay [3]; -1.53% in assay [4]; -7.52% in the assay with Trypanosoma cruzi; -6.9% in assay [5]. Also, the Percent Effect was 13.4% in assay [6]; 21% in the assay filed under Homo sapiens; 0.49% in assay [7]; 7.32% in [8]; -14.3% in assay [9].
